# A selection: hits, their analogues and other compounds. The true share with any hit is near 1%.
# GC-B act – GC-B (human) receptor activation | HEK293-GC-B cells, CNP EC30, cGMP TR-FRET; 0% at EC30 CNP, 100% saturating CNP | activation, % at 10 µM | AID 1920062 | 0.11% of 370,000 active;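 active means activation at 10 µM reaching about 35% in either raw or pattern-adjusted values, limit read from the data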
# Target sequence (P20594 whole entry, looked up): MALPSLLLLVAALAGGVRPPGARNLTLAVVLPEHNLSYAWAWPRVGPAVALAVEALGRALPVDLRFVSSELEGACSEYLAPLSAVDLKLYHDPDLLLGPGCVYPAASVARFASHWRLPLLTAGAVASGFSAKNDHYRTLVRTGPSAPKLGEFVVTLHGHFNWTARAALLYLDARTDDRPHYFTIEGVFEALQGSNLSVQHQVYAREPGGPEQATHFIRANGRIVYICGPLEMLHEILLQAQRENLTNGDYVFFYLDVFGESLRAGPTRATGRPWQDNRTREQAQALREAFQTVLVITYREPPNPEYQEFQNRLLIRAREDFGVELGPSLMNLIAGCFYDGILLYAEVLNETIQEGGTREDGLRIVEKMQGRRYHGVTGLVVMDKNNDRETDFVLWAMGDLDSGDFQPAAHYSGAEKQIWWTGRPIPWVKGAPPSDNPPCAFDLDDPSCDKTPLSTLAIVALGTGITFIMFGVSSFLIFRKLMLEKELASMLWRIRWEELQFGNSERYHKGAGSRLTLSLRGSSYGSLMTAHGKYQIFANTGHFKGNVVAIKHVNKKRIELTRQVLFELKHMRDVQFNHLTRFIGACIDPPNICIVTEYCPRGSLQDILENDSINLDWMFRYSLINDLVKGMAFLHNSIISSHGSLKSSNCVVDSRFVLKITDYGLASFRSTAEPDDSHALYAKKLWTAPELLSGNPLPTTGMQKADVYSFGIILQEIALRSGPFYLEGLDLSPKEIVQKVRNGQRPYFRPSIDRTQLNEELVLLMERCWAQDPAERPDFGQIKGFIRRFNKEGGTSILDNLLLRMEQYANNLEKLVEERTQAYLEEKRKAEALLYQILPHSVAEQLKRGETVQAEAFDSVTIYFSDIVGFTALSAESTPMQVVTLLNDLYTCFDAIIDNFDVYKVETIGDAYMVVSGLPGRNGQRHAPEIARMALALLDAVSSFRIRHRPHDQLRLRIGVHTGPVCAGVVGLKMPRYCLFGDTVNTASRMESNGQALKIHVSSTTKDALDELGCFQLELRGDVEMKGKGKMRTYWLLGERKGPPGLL
# HSV replic up – HSV replication enhancement; HSV replication augmentation in cells, fold increase; maximum fold increase; 0.005% of 220,000 active; in the data active means maximum fold increase above about 1.5; tested in PC3 cells
# Efflux pump inh – inhibitors of Candida antifungal efflux pumps expressed in yeast. inhibition, % at 10 µM. S. cerevisiae Candida pump triplex, Nile Red efflux. AID 485275. 0.44% of 330,000 active;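 active means plate passing quality check with inhibition over a set limit, or well fluorescence over plate mean plus 4 SD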;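 further: Nile Red retained in pooled yeast measured as flow cytometry median fluorescence; 0% = buffer negative control and 100% = Enniatin B positive control; higher means more Nile Red kept so more efflux inhibition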
# Bfl-1 A1 inh – inhibitors of the anti-apoptotic protein A1, read as caspase activation. MEF A1-2A-BIM cells, Caspase-Glo 3/7 luminescence, 3 h; percent of clofoctol response, vehicle zero. caspase activation, % (test concentration not listed). 0.066% of 330,000 active;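 active means over half of replicate activation scores above 10%, or exactly half above 10 with the replicate mean above 10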
# GC-A act – GC-A (human) enzyme activation. 0.14% of 370,000 active. activation, % at 10 µM. HEK293 GC-A cells, cGMP TR-FRET, EC30 ANP; 0% at EC30 ANP, 100% saturating ANP. AID 1671463. P16066; in the data active means activation above about 40%
# TAG inh – triacylglycerol accumulation inhibition; 0.66% of 230,000 active; AID 651582; H9c2 cells, Nile Red lipid (TAG) fluorescence; cells loaded with 200 µM oleic acid; inhibition, % at 12.5 µM;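 active means pattern-corrected inhibition of lipid staining of at least 50% with the nuclear-stain viability signal not falling by more than 50%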;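 further: 0% = DMSO wells and 100% = triacsin C control wells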
# * hit, by the source's call; i = inactive; ? = inconclusive; . = no result given.
SMILES,GC-B act,HSV replic up,Efflux pump inh,Bfl-1 A1 inh,GC-A act,TAG inh
CC(=O)C1=NN(c2ccccc2)C(c2ccc3c(c2)OCO3)N1c1ccc(N2CCOCC2)cc1 (centres undefined),13,i,0,-1,22,.
CNC(=O)c1sc(-c2ccc(Cl)cc2)nc1C,1,i,0,1,46*,-2
COc1ccc(-c2nc3ncccn3c2Nc2ccc3c(c2)OCCO3)cc1,43*,.,.,.,46*,-6
Cc1ccc(OC(=O)CN2C(=O)c3ccccc3C2=O)cc1C,-6,.,0,0,-2,.
COc1c2c(cc3c1c(=O)c1ccccc1n3C)OCO2,-2,.,.,.,2,.
O=C(Nc1cccc(Cl)c1)c1nc[nH]c1C(=O)NCCN(CCNC(=O)c1[nH]cnc1C(=O)Nc1cccc(Cl)c1)CCNC(=O)c1[nH]cnc1C(=O)Nc1cccc(Cl)c1,4,.,0,0,-1,75*
COC(=O)[C@]12C[C@H](CC(=O)NCc3ccc(C)o3)C(=O)N(CCc3ccc(OC)c(OC)c3)C1=C[C@H](C(C)(C)C)O[C@@H]2C,2,.,.,.,2,.
c1ccc(Cn2nnc3c(Nc4ccc5c(c4)OCO5)nc(C4CC4)nc32)cc1,41*,i,0,1,34,.
CCCc1ccc(Oc2cn[nH]c2-c2ccc(O)c(C)c2O)cc1,4,i,0,0,47*,.
COc1ccc(-n2c(N)c(C(=O)NCC3CCCO3)c3nc4ccccc4nc32)c(OC)c1 (centres undefined),40*,i,0,0,40*,.
CC(C)(C)OC(=O)N(CCc1ccccc1)Cc1cccc(OCc2cccc(NC(=O)c3ccccc3)c2)c1,0,.,.,.,0,-5
CC1CCC(C(C)C)C(OC(=O)Cn2c(-c3ccc(Br)cc3)[n+](C)c3ccccc32)C1 (centres undefined),-13,i,0,0,-43,89*
COc1ccc(NC(=O)CS(=O)(=O)c2cn(CC(=O)N(C(C)C)C(C)C)c3ccccc23)c(OC)c1,0,.,1,0,-1,4
CN(C)[C@@H]1CCN(c2ccc3c(c2)O[C@@H]2CCN(C2)S3(=O)=O)C1,0,.,.,.,0,.
CN1CCN(c2cc3c(c4c2[nH]c2ccccc24)C(=O)CC(C)(C)C3)CC1,-12,i,0,2,-4,54*
Cc1ccc(-n2c(SCC(=O)Nc3cccc4ccccc34)nnc2-c2ccccc2)cc1,-12,.,.,.,-10,.
Cc1ccc(-n2sc3ccccc3c2=O)cc1S(=O)(=O)N1CCCCC1,4,i,2.4*,-2,1,19
C=CCNC(=S)Nc1c(C(=O)OC)[nH]c2cc(OC)ccc12,36*,i,0,0,20,16
COc1ccc(-c2cc(=O)oc3c(C)c(OC(=O)c4cccs4)ccc23)cc1,6,i,0,17*,-5,.
CCCOc1ccc(/C=C2/C(=O)ON=C2C)cc1Cl,16,.,0,0,45*,.
CNC[C@@H](CC1CCCCC1)NC[C@H](CC(C)C)NCCc1cccc(C(F)(F)F)c1,-7,.,.,0,1,134*
O=C(CCC1CCCCC1)NCCN1C2=NC[C@H](Cc3ccccc3)N2C[C@H]1Cc1ccc(O)cc1,0,i,0,0,1,.
Cc1ccc(S(=O)(=O)Cn2nnnc2C(CC(C)C)N2CCN(C)CC2)cc1 (centres undefined),-2,i,0,-1,-2,1
CC(=O)c1cc(-c2cccc(CO)c2)c(=O)n2c1CCC2,-5,.,.,.,1,.
c1ccc(/N=C2\N=C(Nc3ccccn3)c3ccccc32)nc1,-5,.,0,-1,-25,51*
SMILES,GC-B act,HSV replic up,Efflux pump inh,Bfl-1 A1 inh,GC-A act,TAG inh
CC(=O)Nc1cc(-c2ccccc2Cl)cn2c(-c3ccc(S(C)(=O)=O)cc3)cnc12,43*,.,.,.,17,34
CC1=NN(c2nc3ccccc3[nH]2)C(=O)C1Cc1ccccc1 (centres undefined),.,i,0,0,.,54*
CCOc1ccc(CNC2CCCCCCC2)cc1OC,2,.,0,12*,-3,0
CN(C)S(=O)(=O)c1cccc(-n2sc3ccccc3c2=O)c1,5,i,136*,-2,4,20
O=C(/C=C(\Nc1ccc(F)cc1)c1ccccc1)c1ccccc1,-3,.,.,.,-6,.
Cc1nc(-c2ccc(Cl)cc2)sc1C(=O)NNC(=O)C(C)C,2,i,0,-1,43*,-10
COc1ccc(-c2noc(CCC(=O)NCCc3cccc(C)c3)n2)cc1,-2,i,0,?,-4,.
COC(=O)c1cc(-c2ccc(F)c(Cl)c2)c(=O)n2c1CCC2,-4,.,.,.,2,.
COC(=O)c1ccc(S(=O)(=O)N2CCC(NC(=O)CCC3CCCC3)CC2)cc1,2,.,.,.,0,.
CCCc1nc(C)c2c(=O)[nH]c(-c3cc(S(=O)(=O)N4CCN(CC)CC4)ccc3OCC)nn12,65*,i,0,0,53*,10
CC(C)(C)n1ncc2c(=O)n(Cc3c(F)cccc3Cl)cnc21,40*,i,0,1,28,.
COc1cc2c(cc1NC(=O)CSc1nnc(-c3cnccn3)n1-c1ccc(C)cc1)oc1ccccc12,6,.,.,.,-5,.
Cc1cc(Nc2cccc(Cl)c2Cl)n2ncnc2n1,39*,.,0,0,-1,.
COc1ccc(OC)c(CN2C(=O)CN(S(C)(=O)=O)CC2(C)c2nnnn2C2CCCC2)c1 (centres undefined),2,.,.,.,-4,.
O=C(COc1ccc(Cl)cc1Cl)NC1CC1,-1,.,.,.,7,-15
CCN(CC(=O)Nc1c(F)cccc1F)C(=O)/C=C/c1ccc(C)cc1,-3,.,0,12*,-4,4
O=C(COc1ccccc1[N+](=O)[O-])Nc1ccc(NC(=O)c2cc3ccccc3o2)cc1,5,i,0,7.5*,-3,21
CC(c1ccccc1)n1cc(C(=O)N2CCCC2)nn1 (centres undefined),7,.,.,.,1,.
N#Cc1c(SCc2ccccc2)nc(N2CCOCC2)c2c1CCCC2,37*,i,0,-1,35,-39
O=C(NCc1ccccc1)C1CCN(c2nc(-c3ccccc3)nc3c2CCC3)CC1,-12,.,0,0,0,42
CN1CCN(c2ccccc2NC(=O)c2ccc(-c3ccc(Br)cc3)o2)CC1,.,.,0,-1,.,28
